Each structure is given as a SMILES string. About 2,100 (3.2%) of roughly 65,000 compounds showed an effect of 50% or more. The median lay at about -52%. Many of the other results were omitted from the sample, so strong results are more common in it than they were.

The test has as its system Plasmodium falciparum. The test can be described thus: Screen against P. falciparum Asexual Blood Stage (ABS), at 5uM. In kind it is functional, Dd2. The settings on record: tested at 5 uM.
Consider `COC1(CNC(=O)NCCOc2ccccc2)CCSC1` (stereo not drawn), for which the INHIBITION is -45.4%.

As for `CC1(C)CC(N(Cc2ccccc2)Cc2c[nH]cn2)CC(C)(C)N1`, the INHIBITION is on record as 20.7%. Regarding `CC(C)CN1C(=O)C2(CCN(Cc3nccs3)C2)c2ccccc21` (stereo not drawn), the INHIBITION stood at -54.5%. For `O=C(NC1CCCC1)c1nc(COc2ccc3c(c2)OCO3)no1`, the INHIBITION is -118%. Consider `COc1ccc(C(C)NCc2c[nH]nc2C)cc1OC` (stereo not drawn), for which the INHIBITION was -59.7%. In the case of `CN(CCC#N)C(=O)Cn1nnnc1C(C)(C)C`, the INHIBITION is -112%. As for `COc1ccc(NC2(C(=O)N3CCCn4cncc4C3)CCCC2)cc1`, the INHIBITION is recorded as 45%. For `c1ccc(Cn2ccnc2CNC2CCCOc3ccccc32)cc1` (stereo not drawn), the INHIBITION is 42.5%. As to `CCN(CC)S(=O)(=O)N1CC[C@H](c2ccccc2)[C@H]2NCCCC[C@H]21`, the INHIBITION came to 57.7%. As to `CCCN1CCCn2c(nc(CNC(=O)c3nccn3C)cc2=O)C1`, the INHIBITION is listed as -91.8%. As for `Cn1ccc(CN2CCCC23CCN(Cc2ccccc2F)CC3)n1`, the INHIBITION is recorded as 0.737%. On to `O=C1CC(c2ccc(F)cc2)c2cnn(C3CCCC3)c2N1` (stereo not drawn), for which the INHIBITION came to -115%. `Cc1cccc(COc2ccc(C(C)N)cc2)c1` (stereo not drawn): the INHIBITION was found to be 8.28%.

With `O=C(c1ccccc1)N1CCN(CC(O)c2ccc(F)cc2)CC1` (stereo not drawn), the INHIBITION is reported as -120%. As for `Cc1ccc(C(=O)N2CCC(c3n[nH]c(C4CC4)n3)CC2)cc1F`, the INHIBITION is on record as -91.9%. Take `c1csc(C(CNCc2cccc3c2OCO3)N2CCOCC2)c1` (stereo not drawn): the INHIBITION is 40.2%. With `Cc1noc(NC(=O)c2cccc(Br)c2)n1`, the INHIBITION is -81.9%. Regarding `CC(C)(C)NC(=O)CN1CCCNCC1`, the INHIBITION is -113%.

With `CC(=O)c1cc(CN2CCCC2c2nc3ccc(C)cc3[nH]2)cs1` (stereo not drawn), the INHIBITION was 50.3%. To `CO[C@H]1CN(C(=O)c2ccc3oc(C)cc3c2)C[C@@]12CCCO2` belongs -39.5%; to `CN(C)CC(C)(C)Cn1cnc(-c2ccccc2)c1-c1ccncc1`, 1.44%; to `COc1ccc2nnc(CCCC(=O)NCCc3ccccn3)n2n1`, -138%. Turning to `CN(Cc1ccccn1)C1CCCN(Cc2noc(C3CC3)n2)C1` (stereo not drawn), the INHIBITION is given as -128%. `COc1ccccc1C1CNCCN1C(=O)c1ccc(F)cc1` (stereo not drawn): the INHIBITION amounted to 69.7%. For the molecule `CC(C)(C)n1ncc2c1CCCC2NCc1cccc2c1OCCO2` (stereo not drawn), the INHIBITION is given as 61.5%. For `CC(=O)N1CCO[C@@H]2CN(Cc3ccccc3F)C[C@@H]2C1`, the INHIBITION is given as -77.7%. Regarding `CCc1cnc(C)nc1NCCN1CCC(O)CC1`, the INHIBITION was -27.7%.

In the case of `CC(=O)N[C@@H]1CN(C2CCN(c3cccc(C)c3C)CC2)C[C@H]1C(C)C`, the INHIBITION is given as 57.7%.

`Cc1nccc(N[C@H]2CN(CC(C)(C)N3CCOCC3)C[C@@H]2C2CC2)n1`: the INHIBITION came to 63.5%. With `CO[C@H]1CN(C(=O)OC(C)(C)C)CC1NCc1ccco1` (stereo partly drawn), the INHIBITION was -47.8%. Consider `Cn1cc(CN2CCCC3(COCCN(Cc4c[nH]nn4)C3)C2)cn1` (stereo not drawn), for which the INHIBITION is listed as -58.4%.

Turning to `CCC(=O)N1CCC2(CC1)COc1ccccc1S(=O)(=O)N(C)C2`, the INHIBITION is on record as -29.3%. For the molecule `Cc1ccc([C@]2(O)CC[C@H]3CN(Cc4ccc(Cl)cc4Cl)C[C@H]32)nc1`, the INHIBITION was determined as 66.6%.

Source of the values: ChEMBL document CHEMBL4513216, “Probing the Open Global Health Chemical Diversity Library for Multistage-Active Starting Points for Next-Generation Antimalarials” (ACS Infect Dis, 2020).
